Measured values published in the supplement of paper PMC9925115.
Counter-ions that a name gives are not always drawn. ± gives the uncertainty stated by the source.

System: FLX1
Experiment: cell viability z-score within plate (CellTiter-Glo), mean of 3 biological replicates; higher = higher viability relative to plate (less growth inhibition)
Conditions: 2 µM; time (hr): 120
Experimental: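 FLX1 fibrolamellar carcinoma cells (DNAJB1-PRKACA fusion), 600 cells/well in 384-well plates, treated with a Selleck kinase inhibitor library (L1200) at 2 uM for 5 days (120 hr); viability by CellTiter-Glo. A z-score was computed within each plate and averaged over three biological replicates.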

SMILES	cell viability z-score within plate
CCCS(=O)(=O)Nc1ccc(F)c(C(=O)c2c[nH]c3ncc(-c4ccc(Cl)cc4)cc23)c1F [Vemurafenib (PLX4032, RG7204)]	-3.08 ± 1.3
COc1cccc2cc(-c3nc([C@H]4CC[C@H](C(=O)O)CC4)n4ncnc(N)c34)[nH]c12	0.362 ± 0.51
CNC(=O)Nc1ccc(-c2nc(N3CC4CCC(C3)O4)c3cnn(C4CCC5(CC4)OCCO5)c3n2)cc1	0.631 ± 0.77
COc1cc(Nc2ncc(F)c(Nc3ccc4c(n3)NC(=O)C(C)(C)O4)n2)cc(OC)c1OC [R406 (free base)]	0.533 ± 0.55
O=S(=O)(c1cccc2cnccc12)N1CCCNCC1 [Fasudil (HA-1077) HCl]	0.511 ± 0.42
O=c1ccc2ccc(O)c(O)c2o1 [Daphnetin]	1.53 ± 0.8
CCN1CCN(Cc2ccc(-c3cc4c(N[C@H](C)c5ccccc5)ncnc4[nH]3)cc2)CC1	0.278 ± 0.61
COc1cc2c(Oc3ccc4[nH]c(C)cc4c3F)ncnc2cc1OCCCN1CCCC1 [Cediranib (AZD2171)]	0.6 ± 0.47
O=C(/C=C/c1ccc2ccccc2n1)c1ccncc1	0.276 ± 0.49
Cc1nc(N)sc1-c1ccnc(Nc2ccc(N3CCOCC3)cc2)n1	0.352 ± 0.28
Cc1ccc(-n2nc(C(C)(C)C)cc2NC(=O)Nc2ccc(OCCN3CCOCC3)c3ccccc23)cc1 [Doramapimod (BIRB 796)]	0.479 ± 0.82
CNc1nc(Nc2cnn([C@H]3CCN(C4COC4)C[C@@H]3F)c2Cl)ncc1C(F)(F)F	-0.856 ± 0.51
Cn1c(=O)c(F)c(Nc2ccc(I)cc2F)c2c(=O)n(C[C@@H](O)CO)cnc21	1.04 ± 0.62
